# Pol beta inh: DNA polymerase beta (human) inhibition; Potency, µM (doses to about 114 µM), inactives show at the top dose activity change, negative = inhibition, actives largely listed as inhibitors; actives 1.3% (n = 340,000); Pol beta primer extension/strand displacement, fluorescence kinetic; P06746; also: % is scaled to controls: 0 for no effect and ±100 for the full control effect
#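 10 nM enzyme + cpd, 15 min RT; start with substrate 50 nM final; read 0 min and after 10 min RT. Corrected, normalized data; 4-parameter Hill curve fit.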
# POLK inh: inhibitors of human DNA polymerase kappa. Potency, µM (top dose mostly 107 µM), without a hit: top-dose activity, negative = inhibition, actives largely listed as inhibitors. AID 588579. actives 0.53% (n = 400,000). Q9UBT6. purified Pol kappa, fluorescent DNA synthesis assay, 10 min; also: % is scaled to controls: 0 for no effect and ±100 for the full control effect
#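 Enzyme at 10 nM met test compounds for 15 min at room temperature. Substrate addition (50 nM final) began the reaction, which was monitored by fluorescence at 0 and 10 min.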
# Pol eta inh: DNA polymerase eta (human) inhibition. Potency, µM (top dose mostly 114 µM), for the others: at the top dose activity change, negative = inhibition, actives largely listed as inhibitors. recombinant Pol eta, fluorescent DNA replication assay. actives 1.2% (n = 390,000). Q9Y253. AID 588591; also: % is scaled to controls: 0 for no effect and ±100 for the full control effect
# Target sequence (Q9Y253 whole entry, looked up): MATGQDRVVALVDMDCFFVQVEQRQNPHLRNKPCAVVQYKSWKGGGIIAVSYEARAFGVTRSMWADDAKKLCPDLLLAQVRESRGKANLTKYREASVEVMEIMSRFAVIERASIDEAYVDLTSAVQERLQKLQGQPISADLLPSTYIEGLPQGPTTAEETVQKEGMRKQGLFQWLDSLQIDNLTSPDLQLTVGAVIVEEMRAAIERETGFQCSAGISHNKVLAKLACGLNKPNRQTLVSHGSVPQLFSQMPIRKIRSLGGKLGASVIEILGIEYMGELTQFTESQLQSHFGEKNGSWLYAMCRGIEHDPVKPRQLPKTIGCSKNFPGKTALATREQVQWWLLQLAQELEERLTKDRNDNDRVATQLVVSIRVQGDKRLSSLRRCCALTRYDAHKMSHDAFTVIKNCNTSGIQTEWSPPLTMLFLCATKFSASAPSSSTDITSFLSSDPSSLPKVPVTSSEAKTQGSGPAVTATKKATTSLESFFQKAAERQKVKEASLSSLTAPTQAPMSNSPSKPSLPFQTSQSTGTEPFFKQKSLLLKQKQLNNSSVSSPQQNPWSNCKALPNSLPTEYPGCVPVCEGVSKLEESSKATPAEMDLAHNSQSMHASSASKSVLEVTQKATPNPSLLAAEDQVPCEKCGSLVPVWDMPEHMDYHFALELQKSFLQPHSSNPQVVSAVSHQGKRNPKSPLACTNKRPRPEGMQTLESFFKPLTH
#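 Pol eta at 10 nM preincubated with compounds 15 min at room temperature; reaction started with fluorescent substrate (50 nM final) and read kinetically at 0 and 10 min.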
# GLS inh: inhibitors of human glutaminase (GLS) | O94925 | GLS enzymatic activity, qHTS titration | Potency, µM (doses to about 45.5 µM), for inactives: at the top dose activity change, negative = inhibition, most hits filed as inhibitors | actives 0.21% (n = 410,000); also: % is scaled to controls: 0 for no effect and ±100 for the full control effect
#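 hKGA in 45 mM KH2PO4 (pH 8.2), 0.02% Tween-20 with compound, then 1mM L-Glutamine (stock as added) plus glutamate oxidase/HRP/Amplex red coupling mix. Fluorescence read initially and after 30 min at RT; signal change reflects glutamate formation.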
# Pol iota inh: DNA polymerase iota (human) inhibition; Q9UNA4; Pol iota fluorescent replication assay, 10 min; Potency, µM (series often up to 115 µM), for inactives: top-dose activity, negative = inhibition, hits mostly inhibitors; actives 1% (n = 390,000)
#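 Fluorescent replication assay read twice, at 0 min and 10 min after adding 50 nM (final) substrate. Enzyme (10 nM) and compounds were first incubated 15 min at room temperature; enzyme-free buffer wells were negative controls.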
# GCN5L2 inh: inhibitors of human GCN5L2 histone acetyltransferase; Q92830; actives 0.21% (n = 390,000); AID 504327; GCN5L2 HAT assay, ThioGlo1 CoA-SH fluorescence; Potency, µM (highest dose often 58.9 µM), for inactives: at the highest dose activity change, negative = inhibition, hits mostly inhibitors; also: % is scaled to controls: 0 for no effect and ±100 for the full control effect
#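 Preincubate 20nM GCN5L2 with compound 15 min, RT → add 50uM ThioGlo1 + 75uM H3(1-25) + 70uM acetyl-CoA → read fluorescence 0 and 20 min. Primary qHTS; fluorescent artifacts likely.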
# Active calls of the source: *; ? = inconclusive; · = no result shown; ! = not active in a repeat; [ ] = remark or other dose. This is a sample that favours compounds with a hit; in the whole collection about 2.4% have one here. Calls follow the shape of the dose curve; as a rule, active = well fitted inhibition curve with a large enough effect; inconclusive = small, poorly fitted or top-dose-only effect, or another doubt; inactive = no such curve, though single readings can be large or run the other way. Potency is read from the fitted curve at half-maximal effect.
SMILES,Pol beta inh,POLK inh,Pol eta inh,GLS inh,Pol iota inh,GCN5L2 inh
O=C1CN(C(=O)COC(=O)c2cccs2)c2ccccc2N1,·,-18.9%,-20.9%,1.8%,12.7%,-1.3%
COc1ccc(C(=O)CC(c2ccccc2)C2C(=O)CCCC2=O)cc1 (stereo not given),-18.6%,-20.3%,79.4µM*,2.3%,?,0.0%
CCc1nnc(N/N=C\c2ccc(OC(C)=O)c(OC)c2)n1N,-2.5%,-31.0%,0.5%,16.3%,2µM*,11.5%
CCc1nnc(N/N=C/c2ccc(O)c(OC)c2)n1N,17.6%,-6.5%,2.7%,32.8%,8.91µM*,-5.3%
CCN(CCCNC(=O)c1cc2cc3ccc(OC)cc3nc2s1)c1cccc(C)c1,3.98µM*,?,?,2.5%,79.4µM*,-12.7%
CN1CCN(S(=O)(=O)c2cccc(C(=O)Nc3sccc3C(N)=O)c2)CC1,·,?,44.7µM*,6.4%,44.7µM*,-4.0%
Cc1ccc(-n2ccc(=O)c(C(=O)Nc3ccc(S(=O)(=O)Nc4nccc(C)n4)cc3)n2)cc1,-13.7%,-14.3%,39.8µM*,6.0%,?,-18.7%
CC(=O)c1cccc(NC(=O)Cn2c(=O)oc3cc(S(=O)(=O)NC4CCCC4)ccc32)c1,-2.0%,10.0%,-17.9%,0.6%,38.2%,1.7%
COc1cccc(/C=C2\SC(=O)NC2=O)c1OCc1ccc(C(=O)O)cc1,-4.3%,-20.9%,-4.1%,?,20.9%,-2.9%
O=C1C2CC=C(Cl)CC2C(=O)N1c1ncn[nH]1 (stereo not given),28.2µM*,-3.5%,22.4µM*,-17.7%,?,-5.3%
CC/C=C(\C(=O)N[C@H]1C(=O)N2C(C(=O)OCOC(=O)C(C)(C)C)=C(COC(N)=O)CS[C@H]12)c1csc(N)n1,·,·,·,13.3%,·,·
COc1cc(OC)c(/C=C/c2ccc3ccccc3[n+]2[O-])c(OC)c1,·,-17.5%,·,·,17.5%,·
COc1cc(C2CC(=O)Oc3ccc(O)cc32)cc(OC)c1OC (stereo not given),·,-16.5%,·,·,·,-11.0%[88.6 µM]
C=CCNC(=O)c1ccccc1NC(=O)Nc1ccccc1,-2.8%,-8.0%,-10.3%,3.2%,89.1µM*,-4.3%
O=C(O)c1ccc(N=Cc2c(O)ccc3ccccc23)cc1,57.4%,-12.5%,-16.2%,25.7%,12.6µM*,-14.7%
Cc1c(C(=O)NCCN(C)C)sc2nc3n(c(=O)c12)CCC3,-0.6%,5.4%,2.0%,2.2%,-2.2%,-0.2%
CCC(C)C(N)C1=NC(C(=O)N[C@@H](CC(C)C)C(=O)N[C@H](CCC(=O)[O-])C(=O)N[C@H](C(=O)N[C@H]2CCCCNC(=O)[C@H](CC(N)=O)NC(=O)[C@@H](CC(=O)[O-])NC(=O)[C@H](Cc3cnc[nH]3)NC(=O)[C@@H](Cc3ccccc3)NC(=O)[C@H]([C@@H](C)CC)NC(=O)[C@@H](CCCN)NC2=O)[C@@H](C)CC)CS1.[Zn+2] (stereo not given in full),·,?,?,?,0.891µM*,·
C/C(=N/NC(=O)C(O)(c1ccccc1)c1ccccc1)c1ccc([N+](=O)[O-])o1,12.6µM*,-15.5%,79.4µM*,159.4%,?,-8.6%
CCOC(=O)c1ccc(CC(=O)c2ccc(O)c(O)c2O)o1,1.12µM*,1.58µM*,?,?,1µM*,-11.7%
COc1ccccc1-c1coc2cc(O)ccc2c1=O,·,-6.2%[60.1 µM],·,·,·,25.1µM*
CC1=Nc2ccccc2/C1=C(/C)c1c(C)[nH]c2ccccc12,·,-20.4%,·,·,-2.6%,·
Cc1c(F)cccc1Cn1cnc2c(cnn2C(C)(C)C)c1=O,·,-6.4%,·,·,-9.2%,·
O=C(Nc1nc(-c2ccco2)c(-c2ccco2)s1)C1CCC1,?,?,25.1µM*,-1.7%,?,-9.1%
CC1CCCCC1NCc1cccc([N+](=O)[O-])c1 (stereo not given),0.7%,-4.5%[60.1 µM],-5.6%,9.8%,-11.5%,-9.9%
CN1CCN(c2nc3c(S(=O)(=O)c4ccc(Br)cc4)nnn3c3ccsc23)CC1,-26.1%,6.6%,-6.4%,-5.7%,6.5%,-12.6%
SMILES,Pol beta inh,POLK inh,Pol eta inh,GLS inh,Pol iota inh,GCN5L2 inh
O=C(COc1cccc([N+](=O)[O-])c1)N/N=C/c1ccco1,-17.7%,-31.0%,?,-2.3%,28.2µM*,-1.3%
COc1ccc(OC)c(NC(=O)c2c(NCc3cccs3)sc3c2CCCC3)c1,-13.2%,-17.1%[60.1 µM],-18.4%,0.6%,?,-12.5%
Cc1nn(CCCC(=O)Nc2cccc(F)c2)c(=O)c2c1sc1ccccc12,?,-14.2%,-12.1%,-0.8%,83.1%,-2.9%
CC[N+](CC)(CC)c1ccc(/C=C/c2ccc3ccccc3n2)cc1,·,44.7µM*,·,·,-5.3%,·
O=[N+]([O-])c1ccc(N2N=C(c3ccco3)CC2c2ccccc2)cc1 (stereo not given),?,-22.7%,-18.0%,1.7%,?,2µM*
CCN(CCN(C)Cl)/[N+]([O-])=N/Oc1ccc([N+](=O)[O-])cc1[N+](=O)[O-],·,11.5%,·,·,?,·
O=C(/C=C/c1ccco1)NCC(=O)N/N=C/c1ccc([N+](=O)[O-])cc1,?,?,44.7µM*,?,39.8µM*,-22.1%
Cc1nc2c(cc1C(=O)N/N=C/c1ccc(O)c(O)c1)c(=O)n(C)c(=O)n2C,44.7µM*,-25.9%,?,27.1%,?,-13.3%
CC/C=C\C/C=C\C/C=C\CCCCCCCCCCCC(=O)O,·,-1.2%[19.4 µM],·,·,·,10.8%
COc1ccc(C(=O)N(Cc2ccco2)Cc2cccs2)c(OC)c1,·,-20.8%,·,·,13.1%,·
COc1cc(C)ccc1OCCOc1c(Cl)cc(Cl)cc1Cl,19.0%,-10.5%,?,-4.3%,13.9%,-3.3%
CC1CCN(S(=O)(=O)c2ccc(NC(=O)C3CSC4(C)CCC(=O)N34)cc2)CC1 (stereo not given),·,-27.6%,20µM*,-2.5%,?,-12.9%
O=C(Cc1cccs1)NC1CC(=O)N(c2ccccc2)C1 (stereo not given),22.9%,-3.1%[60.1 µM],16.4%,4.3%,6.3%,-0.4%
CCCN(CC(=O)Nc1ccccc1C)C(=O)Cc1c(C)nc2ccccc2c1C,·,-32.0%,?,-6.8%,79.4µM*,-3.1%
C/C(=N\Nc1nc(-c2cc(C)ccc2C)cs1)c1cc2ccccc2oc1=O,50.1µM*,-23.6%,-4.5%,6.1%,10.2%,-4.1%
Cc1ccccc1CN1C(=O)c2ccccc2S(=O)c2ccc(C(=O)NCc3ccc4c(c3)OCO4)cc21 (stereo not given),17.8%,9.6%,-3.1%,1.5%,8.8%,-9.9%

# Bioassay records: PubChem, National Center for Advancing Translational Sciences (NCATS)
